{"source": "PubChem BioAssay AID449762", "about": "(Southern Research Specialized Biocontainment Screening …, 2010)", "note": "Out of some 330,000 compounds screened, about 1,900 (0.58%) were called active. About 4% were inconclusive and are not listed. Not all results are given here. Entries with a potency or affinity are not part of this list. Values without a mark were called inactive. Rule as the data show it: inconclusive = inhibition above about 70% without an active follow-up result; inactive = below that."}
{"assay": "M. tuberculosis growth inhibition, HTS (AID 449762);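 also: bacterial growth assessed after seven days of incubation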", "details": "M. tuberculosis H37Rv growth inhibition, 7H9 media; at 25 µM; active compounds read high", "units": {"inhibition": "%"}}
{"compound": "CCOC(=O)c1c(NC(=O)CCN2C(=O)c3cccc([N+](=O)[O-])c3C2=O)sc(C(=O)OC(C)C)c1C", "inhibition": 3.56}
{"compound": "CCOc1ccc(NC(=O)CC2CC(C)(C)OC2=O)cc1", "note": "(stereo not given)", "inhibition": -2.88}
{"compound": "CCOc1ccc(Nc2nc(-c3cccnc3)cs2)cc1", "inhibition": 4.09}
{"compound": "CC(=O)Nc1ccc(NC(=O)C(C)OC(=O)c2cc(S(=O)(=O)N(C)C)ccc2N2CCCC2)cc1", "note": "(stereo not given)", "inhibition": 1.92}
{"compound": "Cc1ccc(C2=NC(C)(C)NC2=O)cc1", "inhibition": 11.8}
{"compound": "O/N=C/c1ccnc(SCc2ccccc2)n1", "inhibition": 16.4}
{"compound": "CSc1nccc(N/N=C/c2ccccc2)n1", "inhibition": 0.53}
{"compound": "CC(CN1CCC(O)CC1)c1ccccc1", "note": "(stereo not given)", "inhibition": -0.24}
{"compound": "Clc1ccccc1CNC1CN2CCC1CC2", "note": "(stereo not given)", "inhibition": -2.13}
{"compound": "FC(F)(F)c1nnc2ccc(N3CCCC3)nn12", "inhibition": -7.59}
{"compound": "FC(F)(Cl)c1nnc2ccc(Sc3ccccn3)nn12", "inhibition": 2.59}
{"compound": "O=C(OCc1c(F)cccc1Cl)c1cnc2ccccc2n1", "inhibition": 48.8}
{"compound": "COC(=O)c1cnc2ccccc2n1", "inhibition": -3.05}
{"compound": "CC(C)C(NS(=O)(=O)c1cccs1)C(=O)NCCCN1CCCCCC1", "note": "(stereo not given)", "inhibition": -1.69}
{"compound": "COc1ccc(OCCCC(=O)Nc2ccc(N3CCCCC3)cc2)cc1", "inhibition": -1.89}
{"compound": "CCCc1nnc(NC(=O)CCC(=O)N2CCN(c3nc(C)cc(C)n3)CC2)s1", "inhibition": 0.06}
{"compound": "COc1ccc(S(=O)(=O)Cc2ccc(C(=O)NCCCN3CCc4ccccc4C3)o2)cc1", "inhibition": -0.56}
{"compound": "COc1cccc(OC)c1OCCCCc1c(C)n[nH]c1C", "inhibition": 4.51}
{"compound": "COc1cccc(OC)c1OCCCCCc1c(C)n[nH]c1C", "inhibition": -7.6}
{"compound": "COCC(C)NC(=O)Cc1ccc(F)cc1", "note": "(stereo not given)", "inhibition": -4.61}
{"compound": "COc1ccc(NS(=O)(=O)c2cccc(C(=O)NC3CCN(Cc4ccccc4)CC3)c2)cc1", "inhibition": 6.7}
{"compound": "O=C(NC1CCN(Cc2ccccc2)CC1)c1cccc(S(=O)(=O)Nc2ccc(F)cc2)c1", "inhibition": 37.8}
{"compound": "COCc1cc(C)nc(SCc2ccccc2)c1C#N", "inhibition": 15.8}
{"compound": "COc1ccc(/C=C/C(=O)Oc2cccc(/C=N/NC(=O)c3cccc(F)c3)c2)cc1", "inhibition": 7.76}
{"compound": "O=C(Oc1cccc(-n2cnnn2)c1)c1ccccc1Cl", "inhibition": -11.6}
{"compound": "CCc1ccccc1NC(=O)c1noc(C(C)C)c1[N+](=O)[O-]", "inhibition": 2.17}
{"compound": "Cc1ccc(NC(=O)c2noc(C(C)C)c2[N+](=O)[O-])cc1", "inhibition": 0.01}
{"compound": "COc1ccc(C(C(=O)NC2CCCC2)N(Cc2ccco2)C(=O)c2snc(C(N)=O)c2N)cc1OC", "note": "(stereo not given)", "inhibition": 3.33}
{"compound": "COc1cccc(/C=N/NC(=O)c2cccc([N+](=O)[O-])c2)c1OS(=O)(=O)c1ccccc1", "inhibition": -10.3}
{"compound": "Cc1nc(-c2ccc(NC(=O)C3CC3)cc2)cs1", "inhibition": 37.4}
{"compound": "Cc1cc(Nc2cc(N3CCN(C)CC3)nc(Sc3ccc(NC(=O)C4CC4)cc3)n2)n[nH]1", "inhibition": 3.52}
{"compound": "COc1cccc(NC(=O)Cn2c(=O)n(-c3ccccc3)c(=O)c3oc4ccccc4c32)c1", "inhibition": -3.21}
{"compound": "Cc1ccc2c(c1)c1c(n2C)C(C(N)=O)CCC1", "note": "(stereo not given)", "inhibition": -14.2}
{"compound": "Cn1c(CNc2nc3ccccc3n2CCN2CCCCC2)nc2ccccc21", "inhibition": 1.84}
{"compound": "c1ccc(Cn2c(CNc3nc4ccccc4n3CCN3CCOCC3)nc3ccccc32)cc1", "inhibition": 10.7}
{"compound": "Cc1ccc(C(=O)N/C(=C/c2cccs2)C(=O)NCCCn2ccnc2)cc1", "inhibition": -0.44}
{"compound": "O=C(NCCCSc1ccccc1)c1cccnc1", "inhibition": 2.65}
{"compound": "O=C(Cc1ccccc1)N/N=C/c1ccccn1", "inhibition": -3.52}
{"compound": "NC(=O)N/N=C/c1ccc2cccc(OCc3ccccc3)c2n1", "inhibition": 12.6}
{"compound": "CC(N)(C(=O)O)c1cccc(OCc2cccc(Cl)c2)c1", "note": "(stereo not given)", "inhibition": -9.95}
{"compound": "CN(C(=O)CSc1nccc(=O)[nH]1)C1CCCCC1", "inhibition": -5.2}
{"compound": "CCCn1c(Nc2ccccc2C)nc2ccccc21", "inhibition": -13.5}
{"compound": "CCCn1c(Nc2ccccc2)nc2ccccc21", "inhibition": 3.3}
{"compound": "CCN1CCN(Cc2cc(Br)ccc2O)CC1", "inhibition": -0.17}
{"compound": "CC(C)CCC(C)NC(=O)CN1C(=O)NC(C)(c2ccc3ccccc3c2)C1=O", "note": "(stereo not given)", "inhibition": -6.81}
{"compound": "COc1ccc(C(=O)OCC(=O)NC2CC2)cc1F", "inhibition": 2.71}
{"compound": "NNC(=S)NCc1ccco1", "inhibition": -5.28}
{"compound": "CCNC(=S)NCc1ccco1", "inhibition": 8.6}
{"compound": "CC[C@@H]1CN(C)[C@H]2Cc3c([nH]c4ccccc34)C(=O)C[C@@H]1[C@@H]2C(=O)OC", "inhibition": -5.83}
{"compound": "COc1ccc(C2CC(c3ccc(Cl)cc3)n3nc(N)nc3N2)cc1", "note": "(stereo not given)", "inhibition": 1.53}
{"compound": "CCCc1nn2c(=O)c(C(c3cccc(Cl)c3)c3c(O)nc4sc(CCC)nn4c3=O)c(O)nc2s1", "inhibition": -6.75}
{"compound": "CCOc1ccc(NC(=O)CCc2nnc3ccc(N4CCN(C)CC4)nn23)cc1", "inhibition": 1.67}
{"compound": "COc1ccc(NC(=O)CCc2nnc3ccc(N4CCC(C)CC4)nn23)cc1", "inhibition": -0.59}
{"compound": "O=C1CCCc2c1nc(-c1ccc([N+](=O)[O-])cc1)n2O", "inhibition": 0.46}
{"compound": "CC(C)CNC(=O)/C(C#N)=C1\\N=C(NC(=O)c2ccco2)c2ccccc21", "inhibition": 12.4}
{"compound": "Cc1cc(OC(F)F)ccc1NC(=O)Nc1ccc([N+](=O)[O-])cc1", "inhibition": 17.3}
{"compound": "O=C(Nc1ccc(OC(F)F)c(Cl)c1)Nc1ccc2c(c1)OCO2", "inhibition": 5.38}
{"compound": "Cc1ncc([N+](=O)[O-])n1CC(=O)NC1CCCCCC1", "inhibition": 0.9}
{"compound": "O=C(Cc1ccc([N+](=O)[O-])cc1)OCc1c(F)cccc1Cl", "inhibition": 7.51}
{"compound": "CC(C)N(Cc1ccccc1)CC(O)COc1ccc(S(=O)(=O)N2CCOCC2)cc1Cl", "note": "(stereo not given)", "inhibition": 1.09}
{"compound": "O=c1cc(-c2ccccc2O)nc(-c2ccccc2)[nH]1", "inhibition": 15.5}
{"compound": "Cc1nn(-c2ccc(F)cc2)c(Cl)c1/C=C(\\CC(=O)O)c1nc2ccccc2s1", "inhibition": -5.29}
{"compound": "Cc1cc(C)c(C(=O)COC(=O)[C@H](C)Nc2ccc(C(F)(F)F)cc2[N+](=O)[O-])c(C)c1", "inhibition": -3.25}
{"compound": "COc1ccc(C(=O)COC(=O)[C@H](C)Nc2ccc(C(F)(F)F)cc2[N+](=O)[O-])c(OC)c1", "inhibition": 11.7}
{"compound": "CCOC(=O)CSc1cc(C)c(C#N)c2nc3ccccc3n12", "inhibition": 9.77}
{"compound": "Cc1cccc(NC(=O)CSc2cc(C)c(C#N)c3nc4ccccc4n23)c1", "inhibition": -1.23}
{"compound": "COC(=O)C1=CO[C@@H](O[C@@H]2O[C@H](CO)[C@@H](O)[C@H](O)[C@H]2O)C2C1CC(O)O[C@H]2C", "note": "(stereo not given in full)", "inhibition": -0.01}
{"compound": "COc1ccccc1-c1nnn(C/C(N)=N/O)n1", "inhibition": -5.65}
{"compound": "Cc1cc(C)c(NC(=O)CSc2nccn2C)c(C)c1", "inhibition": 5.06}
{"compound": "COc1ccc(CNC(=O)c2sc3nc4c(c(C(F)(F)F)c3c2N)CCC4)cc1OC", "inhibition": 38.5}
{"compound": "COc1ccc(CNC(=O)c2sc3nc4c(c(C(F)(F)F)c3c2N)CCC4)cc1", "inhibition": 0.35}
{"compound": "CC(=O)NCCNC(=O)C1CCC(CNc2nc(=S)[nH]c3ccccc23)CC1", "note": "(stereo not given)", "inhibition": -6.34}
{"compound": "CC(C)(C)c1ccc(OCCNC(=O)c2ncn[nH]2)cc1", "inhibition": 31.8}
{"compound": "CCOc1cccc(C=NCCc2ccc(OC)c(OC)c2)c1O", "inhibition": -1.63}
{"compound": "COc1cccc(C=Nc2cc(C)cc(C)c2)c1O", "inhibition": 4.13}
{"compound": "CCOc1cccc(/C=N/NC(=S)Nc2ccccc2[N+](=O)[O-])c1O", "inhibition": 0.56}
{"compound": "CCCCNC(=S)N/N=C/c1ccccc1F", "inhibition": 31.4}
{"compound": "Cc1ccc([C@@H]2CC=C(C(=O)O)[C@H](c3ccc(F)cc3)N2S(=O)(=O)c2ccc(C)cc2)cc1", "inhibition": 7.16}
{"compound": "O=C(O)C(c1ccccc1)N1CCCC1", "note": "(stereo not given)", "inhibition": -1.43}
{"compound": "Nc1ccccc1Sc1ccccc1[N+](=O)[O-]", "inhibition": -1.08}
{"compound": "Nc1ccccc1SC(C[N+](=O)[O-])c1ccccc1", "note": "(stereo not given)", "inhibition": 10.3}
{"compound": "Cc1ccc(NC(=O)Cn2c3ccc(F)cc3c3nc4n(c(=O)c32)CCS4)cc1F", "inhibition": 6.34}
{"compound": "CC(C)(C)c1csc(NC(=O)c2ccncc2)n1", "inhibition": 6.43}
{"compound": "CC(C)(C)c1csc(NC(=O)c2ccccc2O)n1", "inhibition": 3.48}
{"compound": "O=C(CN1CCN(c2cccc(Cl)c2)CC1)NC1CCCc2ccccc21", "note": "(stereo not given)", "inhibition": 11.3}
{"compound": "O=C(CN1CCN(c2ccccc2Cl)CC1)NC1CCCc2ccccc21", "note": "(stereo not given)", "inhibition": 7.47}
{"compound": "CN(CCNC(=O)C1CCCN(c2ncnc3c2nc2n3CCCCC2)C1)Cc1ccccc1", "note": "(stereo not given)", "inhibition": -0.58}
{"compound": "CC1CCCN(C(=O)CN2C(=O)NC(C)(c3ccc4ccccc4c3)C2=O)C1", "note": "(stereo not given)", "inhibition": 3.55}
{"compound": "C[C@H](CO)N1C[C@H](C)[C@@H](CN(C)Cc2ccc(-c3ccccc3)cc2)Oc2c(NS(=O)(=O)c3ccc(F)cc3)cccc2C1=O", "inhibition": -1.65}
{"compound": "C[C@]12CC[C@H](O)CC1=CC(=O)C1C2CC[C@]2(C)C(=O)CCC12", "note": "(stereo not given in full)", "inhibition": -1.13}
{"compound": "C[C@]12CC[C@@H](O)CC1=CC(=O)C1C2CC[C@]2(C)C(=O)CCC12", "note": "(stereo not given in full)", "inhibition": 3.17}
{"compound": "NCCCn1cnc2ccccc21", "inhibition": 9.6}
{"compound": "Cc1nonc1OC(C)CNc1ccc([N+](=O)[O-])cc1", "note": "(stereo not given)", "inhibition": 8.67}
{"compound": "O=[N+]([O-])c1cnn(-c2nc(-c3ccco3)cc(C(F)(F)F)n2)c1", "inhibition": -2.2}
{"compound": "CN1CCN(c2nc(-c3ccco3)cc(C(F)(F)F)n2)CC1", "inhibition": 7.69}
